High-throughput results: PubChem BioAssay, several laboratories
Compounds with a hit are over-represented: about 2.7% of the library has one in this group of screens.
IDE cell activ: boosts human insulin-degrading enzyme activity in HEK cells. P14735. FAbeta-B cleavage, fluorescence polarization; 0% vehicle, 100% cell-free pure enzyme wells. activation, % at 5.96 µM. 340,000 compounds, 0.073% hits;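 active = activation above the mean of all tested compounds plus 3 SD, set per screening campaign, cut at about 17% in these data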
IDE inh: cellular human IDE inhibition; HEK cells, FAbetaB cleavage, fluorescence polarization; inhibition, % at 5.59 µM; 320,000 compounds, 0.41% hits; AID 434962;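 active = percent inhibition above the average of all tested compounds plus 3 SD, set per screening campaign, cut at about 16% in these data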;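 note: IDE supplied by intact live HEK cells; FP after avidin binding of uncleaved biotin substrate so inhibition keeps polarization high; 0% = DMSO wells and 100% = 60 µM reference IDE inhibitor Ii1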
CHT PAM: allosteric activators of human choline transporter CHT | Q9GZV3 | CHT-expressing cells, membrane potential dye, choline EC20; hits give high values; LV-AA mutant CHT in HEK293 cells | B-score at 10 µM | 310,000 compounds, 0.49% hits;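 active = initial fluorescence not abnormally high and integrated response B-score, plate-corrected, over 3 SD above library mean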
Target sequence (Q9GZV3 whole entry, looked up): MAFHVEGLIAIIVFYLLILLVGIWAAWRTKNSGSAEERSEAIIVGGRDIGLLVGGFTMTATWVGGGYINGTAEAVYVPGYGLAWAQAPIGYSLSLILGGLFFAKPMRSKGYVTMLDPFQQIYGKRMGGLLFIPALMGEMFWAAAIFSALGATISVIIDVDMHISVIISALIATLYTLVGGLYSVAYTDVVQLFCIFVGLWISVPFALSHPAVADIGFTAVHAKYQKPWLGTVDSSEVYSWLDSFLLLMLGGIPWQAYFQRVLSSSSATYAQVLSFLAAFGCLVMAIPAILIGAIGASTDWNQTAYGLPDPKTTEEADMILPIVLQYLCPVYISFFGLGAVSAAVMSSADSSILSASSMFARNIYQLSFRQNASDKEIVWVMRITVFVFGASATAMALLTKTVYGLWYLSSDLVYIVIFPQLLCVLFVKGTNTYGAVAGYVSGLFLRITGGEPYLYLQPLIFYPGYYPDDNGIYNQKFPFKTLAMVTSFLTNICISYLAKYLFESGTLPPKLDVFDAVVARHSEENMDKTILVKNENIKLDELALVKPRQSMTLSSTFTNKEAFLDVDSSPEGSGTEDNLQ
CHT inh: inhibits the human high affinity choline transporter; CHT-expressing cells, membrane potential dye, choline response; hits give low values; B-score at 10 µM; 310,000 compounds, 0.86% hits; AID 488975;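 active = B-score over 3 SD under the library average, and starting fluorescence ratio not unusually high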;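 note: choline stimulus applied at its EC90 after an EC20 pre-addition; B-score computed on integrated fluorescence ratio after choline addition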
ANO1 block: inhibitors of mouse TMEM16A calcium-activated chloride channel; 310,000 compounds, 1.2% hits; HEK293 TMEM16A/YFP iodide influx fluorescence, ionomycin; normalized B-score (activity score, 25-100; higher = stronger inhibition) at 10 µM;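 active = ratio plate-corrected score three or more library SD toward inhibition, starting fluorescence score within five deviations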;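 note: score derived from kinetic fluorescence span divided by baseline fluorescence per well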
ANO1 activ: activates or potentiates the mouse TMEM16A chloride channel; Q8BHY3; HEK293 TMEM16A/YFP-H148Q/I152L, iodide quench fluorescence; hits give low values; B-score at 10 µM; 340,000 compounds, 0.3% hits; AID 623877;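 active = fluorescence-ratio B-score plate-corrected deviation score at least 3 library SD below zero, with starting fluorescence score within 5 deviations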;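 note: channel opened by trigger with iodide after compound preincubation; score built on the fluorescence ratio of max minus min over baseline; more negative score means more quench and so TMEM16A activation or potentiation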
CHT activ conf: human CHT activation, confirmatory screen | 2,500 compounds, 91% hits | shares compounds with CHT PAM | AID 504833 | CHT-expressing cells, membrane potential dye fluorescence (FDSS); % of choline EC20–EC90 response window; HEK293 expressing CHT LV-AA mutant; choline added at its EC20 | activation, % at 10 µM;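 active = primary screen active, with duplicate mean activation above negative control mean plus 3 SD, cut at about 11% in these data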
HEK293 MP dye: CHT activator counter-screen hit in parental HEK293 cells; shares compounds with CHT PAM; membrane potential dye fluorescence (FDSS); measured after EC20 choline addition; ratio readout change at 10 µM, hits read low; 2,500 compounds, 62% hits;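 active = duplicate-averaged ratio beyond 3 SD from buffer wells, up or down, though filed actives are nearly all decreases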
Numbers without * were called inactive; i = inactive; nt = no result shown.

SMILES | IDE cell activ | IDE inh | CHT PAM | CHT inh | ANO1 block | ANO1 activ | CHT activ conf | HEK293 MP dye
Cc1ccc(S(=O)(=O)Nc2nc3ccccc3nc2Nc2cccc(S(=O)(=O)N3CCCC3)c2)cc1 | 5 | -5 | i | i | i | i | nt | nt
COCCNC(=O)/C(C#N)=C/c1c(N2CCN(C)CC2)nc2c(C)cccn2c1=O | -1 | 1 | 9.7* | i | i | i | 67* | -56*
OC(C#CCCN1CCCCC1)(c1ccccc1)C1CCCCC1 (centres undefined) | 5 | 0 | 7.5* | i | i | i | 18* | i
CCOC(=O)c1ccccc1NC(=O)COc1coc(CN2CCc3ccccc32)cc1=O | 1 | 2 | i | i | i | i | 26* | i
COc1ccc(S(=O)(=O)N2CCC(C(=O)NCCC(=O)Nc3cccc(Cl)c3)CC2)cc1 | -9 | 6 | i | i | i | i | nt | nt
COc1cccc(NC(=O)c2ccccc2F)c1 | 3 | -2 | i | i | i | i | nt | nt
COc1ccc(NC(=O)C(c2ccccc2)N2CCN(c3ccccn3)CC2)cc1Cl (centres undefined) | -6 | 4 | 7.9* | i | i | i | 22* | i
CN(C)CCCN(C(=O)c1ccc2ccccc2c1)c1nc2cc3c(cc2s1)OCO3 | 5 | 2 | i | i | i | i | nt | nt
O=C(NCc1ccon1)c1ccc(OC2CCN(CCc3ccccc3)CC2)cc1 | 0 | 4 | i | i | i | i | nt | nt
COc1cc(OC)c2nc(C)c3c(c2c1)N(c1ccc(O)cc1)CC3 | 2 | 3 | 6.4* | i | i | i | 34* | -42*
CCOC(=O)Cc1csc(SCC(=O)Nc2oc(C)c3c(C)n[nH]c(=O)c23)n1 | 2 | 0 | nt | nt | nt | i | nt | nt
Cc1ccc(-n2c(C)cc(/C=N/NC(=O)c3ccncc3)c2C)cc1 | 0 | -3 | i | i | i | i | nt | nt
Cc1ccc(-c2nc3cnccn3c2Nc2ccc3c(c2)OCO3)cc1 | 4 | 4 | i | i | i | i | nt | nt
COC(=O)CCC(=O)Nc1sc2c(c1C#N)CCCC2 | -1 | 1 | 9.2* | i | i | i | 25* | i
CCN(CC(=O)Nc1ccccc1OC)C(=O)CCOc1ccc(C(C)(C)C)cc1 | 5 | -2 | i | i | i | i | nt | nt
Clc1ccc(-n2cccc2CN2CCc3c([nH]c4ccccc34)C2c2ccccn2)nc1 (centres undefined) | 3 | -1 | 7* | i | i | i | 40* | i
Cc1cc(Oc2ccc3ccccc3c2)nc(SCC(=O)c2ccccc2)n1 | 1 | 11 | 8* | i | i | i | 53* | i
CCOC(=O)C1CCN(C(=O)CCc2nnc3ccc(N4CCN(C)CC4)nn23)CC1 | -4 | 5 | 8.1* | i | i | i | 73* | -72*
Cc1nn(-c2ccccn2)c2nc(-c3cccs3)cc(C(=O)NCc3ccco3)c12 | 4 | 4 | i | i | i | i | 19* | i
Cn1c(=O)c(=O)n(C)c2cc(N3CCOCC3)c(NS(=O)(=O)c3ccc([N+](=O)[O-])cc3)cc21 | 2 | 8 | i | i | i | i | nt | nt
COc1ccc2c(c1)c(C(=O)CN1CCC(C(N)=O)CC1)c(C)n2C | 3 | 3 | 6.3* | i | i | i | 65* | -51*
O=C(Cn1c(=O)cnc2ccccc21)NNC(=O)c1ccccc1Cl | 2 | 4 | nt | nt | nt | i | nt | nt
O=C(O)c1ccccc1NC(=S)NC(=O)c1sc2ccccc2c1Cl | -2 | 1 | i | i | i | i | nt | nt
COc1ccc(N2C(=O)[C@H]3CCC=C[C@H]3[C@@H]2c2ccccc2Br)cc1 | 6 | nt | nt | nt | nt | nt | nt | nt
